Results on 38 sequences are retold here after the OligoGym collection.
Further: reference of the scale not given here.

The target in the first test is SEMA6D. Nature of the test: pooled miR-30 sensor sort-seq; sequence = guide strand. Conditions: shRNA.
TACTGTATAAACTTGATCCCTG displayed a sensor-assay potency score (higher = more potent) of 0.49.
On the same count and under the same terms, then TTGATTTGTATTATGTCTGTAA, with 0.267.
Same read-out and setting: then TTGGGTGGTAGCTCTTTCCGAC, with -0.271.

In another test the target is SENP1. The description is as above. The note with it: shRNA.
TTGAACTGTCTCTTCTGCTGTA returned a sensor-assay potency score (higher = more potent) of 0.936.
TGTACTAACATGTCGCCTCTGA yielded a sensor-assay potency score (higher = more potent) of 0.2.
On the same count and under the same terms, in the case of TTTACTTCGCTCCATCAGCATA it was -1.5; in that of TAGAGTTTGAATATCTTTGCGT, 0.243.
Same read-out and setting: in the case of TATCAGTTAATTTATGACCTTT it was 0.136.
Sequence TTCACTGAGAACTTCATCCTGA displayed a sensor-assay potency score (higher = more potent) of 0.885.
AACAGTAACAGGAATCTCCTTT returned a sensor-assay potency score (higher = more potent) of -0.105.
In the case of TACTGGAACTAAGACATCGAGA, the sensor-assay potency score (higher = more potent) is -0.808.
On the same count and under the same terms, in the case of TAATAGGTAATATTCTTCTTTC it was -0.79.
On to TTATCTGAGTAATAGCTTGGAT, for which the sensor-assay potency score (higher = more potent) is 0.0199.
Same read-out and setting: then TATTGCAAGAGTATTCTGCAGG, with -0.448.
Regarding TTGATTGGTCTGTCTTTGGTAA, the sensor-assay potency score (higher = more potent) is -0.497.

A further test concerns the target SERPINB7. Described as above. Conditions: shRNA.
In turn, TTGATTGTCATCCATCTCTCTG gave a sensor-assay potency score (higher = more potent) of -0.525.
The same measure, in the same setting: then TTCTCTATCTTGAACTGAGGAA, with -0.416; and TAAGATTTGTGCATCATCCTTG, with 1.22; and TAGAAGAGTTTCCATATCCTGA, with 0.0524.
On the same count and under the same terms, then TTCTACAATATTACTTCCTGTG, with -0.132; and TTCATAATTCTTCTCTATCTTG, with -0.438.
On the same count and under the same terms, in the case of TTTTCTACAATATTACTTCCTG it was 0.325; in that of TTCTTCTCTATCTTGAACTGAG, -0.146.
On to TAATATTACGTCTAGTGTCTTC, for which the sensor-assay potency score (higher = more potent) was -0.265.
The sequence ATTTCCTTGATTGTCATCCATC gave a sensor-assay potency score (higher = more potent) of -1.25.
Same read-out and setting: then TACTTAGAGGTCATTCGCCTTG, with -0.685.

The target of a further test is SERPINE2. Described as above. Conditions: shRNA.
As to TTCCTCAGTACAGTGTTCCAGC, the sensor-assay potency score (higher = more potent) was -0.117.
The same measure, in the same setting: then TTGTCAATCATATCCCTGGTTT, with -0.515.
Same read-out and setting: in the case of TACAGCTGTGAACTTGGGCAGG it was -0.9; in that of AACAGAAACACTTGCATCGAGT, -0.757; in that of TATTTTAGTGAATACATGCATT, -0.736.
Consider ATTCTTAACAAACACGGCGTTA, for which the sensor-assay potency score (higher = more potent) was -0.703.
On the same count and under the same terms, then TACAGTGTTCCAGCCATCCTGC, with -0.935; and TTAATATTTTACCAACTCCATT, with -1.64; and TTGATGAATCAAACATGTCAGT, with -0.681.
Same read-out and setting: in the case of TATTTTTGCAAAATTTGCCTTT it was -0.263; in that of TTGTGCTACAGCTGTGAACTTG, -0.393.
With TTTAACAGAACTATGAAAGATG, the sensor-assay potency score (higher = more potent) was -0.755.
